Here are results for 38 compounds from PubChem BioAssay (Tox21).

Records with an inconclusive call do not appear. Calls of active or inactive are those of the source. Unless noted, calls come from the whole dose curve; as a rule, active = well fitted cell-killing curve with a large enough effect in the repeat runs; inconclusive = weak or mixed curves; inactive = no such curve, though single readings can be large or run the other way.

The first assay has as its target Peroxisome proliferator-activated receptor delta (Homo sapiens) (UniProt Q03181). Description: qHTS assay to identify small molecule agonists of the peroxisome proliferator-activated receptor delta (PPARd) signaling pathway (AID 743212; calls by dose curve). The settings on record: HEK293H PPARd-UAS-bla, beta-lactamase FRET ratio, 17 h; series mostly up to 62.6 µM. Summed up: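 Beta-lactamase reporter read by fluorescence (LiveBLAzer B/G FRET, 2 h, room temperature). Test agents, in DMSO, incubated at 37 C with PPARd-bla HEK293H cells.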
In general terms: Quantitative high-throughput screening tests each substance at several concentrations.
As to `NC(=O)c1cc([N+](=O)[O-])cc([N+](=O)[O-])c1`, the result was inactive.

For the compound `CN1CCC(O)(c2ccc(F)cc2)C(C(=O)c2ccc(F)cc2)C1` (stereo unspecified), the result was inactive.

For the compound `O=[N+]([O-])c1ccc2c3c(cccc13)CC2`, the result was inactive.

Regarding `O=NN1CCCCC1`, the outcome was inactive.

For the compound `CCCCc1ccc(O)cc1`, the result was inactive.

Turning to `CC(CC(C#N)(c1ccccc1)c1ccccc1)N(C)C` (stereo unspecified), the outcome was inactive.

As for `OC(Cn1cncn1)(c1ccc(F)cc1)c1ccccc1F` (stereo unspecified), the outcome was inactive.

Consider `N#CC(Cl)(Cl)Cl`, for which the result was inactive.

In the case of `CCCCOC(=O)c1ccccc1C(=O)O`, the outcome was inactive.

Turning to `N#Cc1c(Cl)cccc1Cl`, the outcome was inactive.

Regarding `CC(=O)Nc1cc([As](=O)(O)O)ccc1O`, the outcome was inactive.

Take `COP(N)(=S)Oc1ccccc1C(=O)OC(C)C` (stereo unspecified): the outcome was inactive.

With `CC1CCC(=O)O1` (stereo unspecified), the outcome was inactive.

`CC(COc1ccc(Oc2ccccc2)cc1)Oc1ccccn1` (stereo unspecified): the result was inactive.

As for `CNC(=O)Oc1ccc(N(C)C)c(C)c1`, the outcome was inactive.

In the case of `O=[N+]([O-])c1cccc(O)c1`, the outcome was inactive.

With `CNC(=O)Oc1c(C(C)(C)C)cc(C)cc1C(C)(C)C`, the outcome was inactive.

With `CCOC(=O)C(c1c(O)c2ccccc2oc1=O)c1c(O)c2ccccc2oc1=O`, the outcome was inactive.

Regarding `COCC(=O)N(c1c(C)cccc1C)N1CCOC1=O`, the outcome was inactive.

`O=CNC(N1CCN(C(NC=O)C(Cl)(Cl)Cl)CC1)C(Cl)(Cl)Cl` (stereo unspecified): the result was inactive.

Take `CCOC(=O)CP(=O)(OCC)OCC`: the outcome was inactive.

`C#C[C@]1(O)C=C[C@H]2[C@@H]3CCC4=CC(=O)CC[C@@H]4[C@H]3CC[C@@]21CC`: the outcome was inactive.

With `O=C(Nc1ccccc1)N(Cc1ccc(Cl)cc1)C1CCCC1`, the result was inactive.

Take `CCC/C(=N\OCC)C1=C(O)CC(CC(C)SCC)CC1=O` (stereo unspecified): the result was inactive.

As to `COC(=O)C1=CCCN(C)C1`, the result was inactive.

System in the next assay: not listed separately
Description: qHTS assay to identify small molecule antagonists of the peroxisome proliferator-activated receptor delta (PPARd) signaling pathway - cell viability counter screen (AID 743213). Note: nearly all actives have a fitted effect of over 50% in size. The settings on record: PPARd-bla HEK293H viability, CellTiter-Glo luminescence, 17 h; series mostly up to 62 µM. Summed up:
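Luminescence from CellTiter-Glo, added after the bla read and incubated 30 min at room temperature, gives viability of HEK293H PPARd-bla cells exposed to compounds for 17 h at 37 C with 300 nM L165041.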
Take `NC(=O)c1cc([N+](=O)[O-])cc([N+](=O)[O-])c1`: the compound was classed as inactive.

Consider `CN1CCC(O)(c2ccc(F)cc2)C(C(=O)c2ccc(F)cc2)C1` (stereo unspecified), for which the outcome was inactive.

Consider `O=[N+]([O-])c1ccc2c3c(cccc13)CC2`, for which the compound was called inactive.

As to `O=NN1CCCCC1`, the call was inactive.

As for `CCCCc1ccc(O)cc1`, the call was inactive.

For the compound `CC(Oc1ccc(Oc2ncc(C(F)(F)F)cc2Cl)cc1)C(=O)O` (stereo unspecified), the call was inactive.

On to `Clc1ccccc1N1CCNCC1`, for which the compound was classed as inactive.

With `CC(Cl)(Cl)[N+](=O)[O-]`, the compound was classed as inactive.

Turning to `OCCBr`, the call was inactive.

As to `OC(Cn1cncn1)(c1ccc(F)cc1)c1ccccc1F` (stereo unspecified), the call was inactive.

Regarding `N#CC(Cl)(Cl)Cl`, the compound was classed as inactive.

For the compound `CCCCOC(=O)c1ccccc1C(=O)O`, the compound was classed as inactive.

On to `N#Cc1c(Cl)cccc1Cl`, for which the compound was classed as inactive.

In the case of `CC(=O)Nc1cc([As](=O)(O)O)ccc1O`, the call was inactive.

In the case of `COP(N)(=S)Oc1ccccc1C(=O)OC(C)C` (stereo unspecified), the compound was classed as inactive.

Regarding `CC1CCC(=O)O1` (stereo unspecified), the compound was called inactive.

`CNC(=O)Oc1ccc(N(C)C)c(C)c1`: the result was inactive.

For the compound `O=[N+]([O-])c1cccc(O)c1`, the compound was called inactive.

For `CNC(=O)Oc1c(C(C)(C)C)cc(C)cc1C(C)(C)C`, the call was inactive.

For the compound `C[N+](C)=CCl`, the compound was called inactive.

As to `CCOC(=O)C(c1c(O)c2ccccc2oc1=O)c1c(O)c2ccccc2oc1=O`, the outcome was inactive.

As to `COCC(=O)N(c1c(C)cccc1C)N1CCOC1=O`, the call was inactive.

With `Cc1ncc2n1-c1ccc(Cl)cc1C(c1ccccc1F)=NC2`, the compound was classed as inactive.

Consider `O=CNC(N1CCN(C(NC=O)C(Cl)(Cl)Cl)CC1)C(Cl)(Cl)Cl` (stereo unspecified), for which the compound was called inactive.

As to `CCOC(=O)CP(=O)(OCC)OCC`, the result was inactive.

As to `C#C[C@]1(O)C=C[C@H]2[C@@H]3CCC4=CC(=O)CC[C@@H]4[C@H]3CC[C@@]21CC`, the compound was called inactive.

Consider `O=C(Nc1ccccc1)N(Cc1ccc(Cl)cc1)C1CCCC1`, for which the compound was classed as inactive.

Consider `C[C@@H]1CN(C2CCC(C#N)(c3ccc(F)cc3)CC2)CC[C@]1(C(=O)O)c1ccccc1` (stereo partly specified), for which the compound was classed as inactive.

Regarding `C[C@]12CC[C@H]3[C@@H](CC=C4C[C@@H](O)CC[C@@]43C)[C@@H]1CC[C@@H]2O`, the compound was classed as inactive.

In the case of `CC(C(O)c1ccccc1)N(C)C/C=C/c1ccccc1` (stereo unspecified), the compound was called inactive.

Regarding `O=C(Oc1ccc(Br)cc1)N1CCN2CCC1CC2`, the result was inactive.

As to `CN/C(=N\[N+](=O)[O-])NCC1CCOC1` (stereo unspecified), the result was inactive.

In the case of `CN1CCN(C(=O)O[C@H]2c3nccnc3C(=O)N2c2ccc(Cl)cn2)CC1`, the result was inactive.

For `CCC/C(=N\OCC)C1=C(O)CC(CC(C)SCC)CC1=O` (stereo unspecified), the result was inactive.

Turning to `COC(=O)C1=CCCN(C)C1`, the compound was classed as inactive.

Take `CCC(C)n1c(=O)[nH]c(C)c(Br)c1=O` (stereo unspecified): the result was inactive.

A further assay deals with Peroxisome proliferator-activated receptor delta (Homo sapiens) (UniProt Q03181). The assay can be described thus: qHTS assay to identify small molecule antagonists of the peroxisome proliferator-activated receptor delta (PPARd) signaling pathway (AID 743215; active = well fitted inhibition curve with a large enough effect in the signal ratio in the repeat runs, not every such curve was filed as active; the % refers to the signal ratio;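 note: cells stimulated with agonist L165041 at 300 nM final during compound exposure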). The settings on record: HEK293H PPARd-UAS-bla, beta-lactamase FRET ratio, antagonist, 17 h; series mostly up to 62 µM. Summed up: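 Screen format: qHTS, antagonist mode. HEK293H PPARd-bla cells received compound and 300 nM L165041 (final), 17 h, 37 C. Beta-lactamase detected via FRET substrate fluorescence, 2 h, room temperature.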
Peroxisome proliferator-activated receptor delta (Homo sapiens), sequence (Q03181 whole entry, looked up): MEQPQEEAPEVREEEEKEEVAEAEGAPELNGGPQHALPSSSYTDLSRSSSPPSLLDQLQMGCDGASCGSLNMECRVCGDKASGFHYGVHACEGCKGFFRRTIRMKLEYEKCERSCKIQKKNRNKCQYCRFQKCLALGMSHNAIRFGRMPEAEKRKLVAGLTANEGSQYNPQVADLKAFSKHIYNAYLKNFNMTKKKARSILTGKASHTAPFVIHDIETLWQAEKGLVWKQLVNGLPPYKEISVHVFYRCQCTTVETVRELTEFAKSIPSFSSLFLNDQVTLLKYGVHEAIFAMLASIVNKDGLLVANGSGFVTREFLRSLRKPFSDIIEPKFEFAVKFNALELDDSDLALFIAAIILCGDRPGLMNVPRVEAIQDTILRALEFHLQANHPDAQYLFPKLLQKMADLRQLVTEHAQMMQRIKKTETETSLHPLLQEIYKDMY
In the case of `NC(=O)c1cc([N+](=O)[O-])cc([N+](=O)[O-])c1`, the outcome was inactive.

For the compound `CN1CCC(O)(c2ccc(F)cc2)C(C(=O)c2ccc(F)cc2)C1` (stereo unspecified), the result was inactive.

Take `O=[N+]([O-])c1ccc2c3c(cccc13)CC2`: the result was inactive.

Consider `O=NN1CCCCC1`, for which the result was inactive.

In the case of `CCCCc1ccc(O)cc1`, the outcome was inactive.

As to `CC(Oc1ccc(Oc2ncc(C(F)(F)F)cc2Cl)cc1)C(=O)O` (stereo unspecified), the result was inactive.

With `Clc1ccccc1N1CCNCC1`, the outcome was inactive.

As for `CC(CC(C#N)(c1ccccc1)c1ccccc1)N(C)C` (stereo unspecified), the result was inactive.

Regarding `CC(Cl)(Cl)[N+](=O)[O-]`, the result was inactive.

With `OC(Cn1cncn1)(c1ccc(F)cc1)c1ccccc1F` (stereo unspecified), the result was inactive.

Take `N#CC(Cl)(Cl)Cl`: the outcome was inactive.

With `N#Cc1c(Cl)cccc1Cl`, the outcome was inactive.

For `CC(=O)Nc1cc([As](=O)(O)O)ccc1O`, the outcome was inactive.

Take `COP(N)(=S)Oc1ccccc1C(=O)OC(C)C` (stereo unspecified): the outcome was inactive.

Consider `CC1CCC(=O)O1` (stereo unspecified), for which the result was inactive.

In the case of `CC(COc1ccc(Oc2ccccc2)cc1)Oc1ccccn1` (stereo unspecified), the outcome was inactive.

For `CNC(=O)Oc1ccc(N(C)C)c(C)c1`, the outcome was inactive.

`O=[N+]([O-])c1cccc(O)c1`: the result was inactive.

Turning to `CNC(=O)Oc1c(C(C)(C)C)cc(C)cc1C(C)(C)C`, the outcome was inactive.

In the case of `CCOC(=O)C(c1c(O)c2ccccc2oc1=O)c1c(O)c2ccccc2oc1=O`, the result was inactive.

For `COCC(=O)N(c1c(C)cccc1C)N1CCOC1=O`, the result was inactive.

As to `CCOC(=O)CP(=O)(OCC)OCC`, the outcome was inactive.

With `C[C@@H]1CN(C2CCC(C#N)(c3ccc(F)cc3)CC2)CC[C@]1(C(=O)O)c1ccccc1` (stereo partly specified), the result was inactive.

With `O=C(Oc1ccc(Br)cc1)N1CCN2CCC1CC2`, the outcome was inactive.

Consider `COC(=O)C1=CCCN(C)C1`, for which the result was inactive.
